The nature of experiment [1]: rapamycin-like changes in RPL19A-GFP expression – cell-based, S. cerevisiae, multiplex flow cytometry, primary screen (AID 1862; in the data active = percent of DMSO control GFP below about 86%;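 note: lower values mimic rapamycin by blocking the RPL19A rise seen in DMSO cells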). As to conditions: S. cerevisiae RPL19A-GFP strain, flow cytometry fluorescence, 3 h; at 10 µM; stronger effect = lower value. For orientation: Flow cytometry measures light scatter and fluorescence of single cells or particles in a stream.
Experiment [2] is described as follows: TOR pathway GLN3 branch reporter MEP2-GFP changes – S. cerevisiae, multiplex flow cytometry, primary screen (AID 1867;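 active = GFP response, as percent of the DMSO control, above the screen-wide mean plus 3 SD, about 139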;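 note: median GFP channel fluorescence of barcode-gated MEP2-GFP cells measured by flow cytometry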). As to conditions: S. cerevisiae MEP2-GFP strain, 3 h, at 10 µM, stronger effect = higher value, 100% means same as DMSO wells.
Experiment [3] is described as follows: TOR pathway RTG branch CIT2 reporter changes – S. cerevisiae, GFP fusion, multiplex flow cytometry, primary screen (AID 1870;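 active = percent response above a set limit, the screen-wide mean plus 3 SD, cut at about 130% in these data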;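 note: barcoded CIT2-GFP strain pooled with four other GFP strains with rapamycin as positive control; median GFP fluorescence per well over plate mean of DMSO wells so 100% = DMSO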). As to conditions: S. cerevisiae CIT2-GFP expression, 3 h, at 10 µM, stronger effect = higher value.
Experiment [4] in a line: TOR pathway LAP4-GFP level changes – S. cerevisiae, multiplex flow cytometry, primary screen (AID 1873). As to conditions: S. cerevisiae LAP4-GFP expression, 3 h, at 10 µM, stronger effect = higher value.
A short description of experiment [5]: yeast AGP1-GFP level changes, GLN3 branch – cell-based, multiplex flow cytometry, S. cerevisiae, primary screen (AID 1887;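 active = GFP signal above the screen-wide mean plus 3 SD, that is over about 124.5% of the solvent control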;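 note: AGP1-GFP fusion strain of S. cerevisiae within a five-strain barcoded multiplex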). As to conditions: 3 h, at 10 µM, stronger effect = higher value.
A short description of experiment [6]: reduced mouse 2C T cell binding to pMHC/ICAM-1 vesicles – MLPCN validation set, flow cytometry, LFA-1/ICAM-1 modulator project, pilot screen (AID 2523;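 active = response below a set limit, under 55% cells CD8-positive and vesicle-bound, and CD8 cells' 90th-percentile brightness under 279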;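 for vesicle binding response: mean PE anti-B7-1 fluorescence of CD8+ cells relative to row control; 100% = QL9-loaded vesicles with DMSO vehicle in the same plate row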). As to conditions: 2C mouse CD8+ T cells, at 7 µM, stronger effect = lower value; double positive events: measured here: CD8+/vesicle+ event percentage.
The target of experiment [7] is Integrin beta-1 (Homo sapiens) + Integrin alpha-4 (Homo sapiens) (UniProt P13612+P05556). Briefly: alpha4beta1 integrin LIBS antibody binding reduction – U937 cells, HUTS-21 mAb, flow cytometry, validation set, VLA-4 allosteric modulator project, pilot screen (AID 2674;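 active = inhibition above 50%, about 3 SD of the validation set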;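 note: antibody binding induced by the VLA-4 ligand LDV present at three times its Kd; 0% = LDV ligand with antibody and no compound and 100% = antibody without LDV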). The following applies: HUTS-21 LIBS mAb binding, at 6.7 µM, stronger effect = higher value, binding induced by LDV ligand.
Integrin beta-1 (Homo sapiens) + Integrin alpha-4 (Homo sapiens), sequence (P05556 whole entry, looked up): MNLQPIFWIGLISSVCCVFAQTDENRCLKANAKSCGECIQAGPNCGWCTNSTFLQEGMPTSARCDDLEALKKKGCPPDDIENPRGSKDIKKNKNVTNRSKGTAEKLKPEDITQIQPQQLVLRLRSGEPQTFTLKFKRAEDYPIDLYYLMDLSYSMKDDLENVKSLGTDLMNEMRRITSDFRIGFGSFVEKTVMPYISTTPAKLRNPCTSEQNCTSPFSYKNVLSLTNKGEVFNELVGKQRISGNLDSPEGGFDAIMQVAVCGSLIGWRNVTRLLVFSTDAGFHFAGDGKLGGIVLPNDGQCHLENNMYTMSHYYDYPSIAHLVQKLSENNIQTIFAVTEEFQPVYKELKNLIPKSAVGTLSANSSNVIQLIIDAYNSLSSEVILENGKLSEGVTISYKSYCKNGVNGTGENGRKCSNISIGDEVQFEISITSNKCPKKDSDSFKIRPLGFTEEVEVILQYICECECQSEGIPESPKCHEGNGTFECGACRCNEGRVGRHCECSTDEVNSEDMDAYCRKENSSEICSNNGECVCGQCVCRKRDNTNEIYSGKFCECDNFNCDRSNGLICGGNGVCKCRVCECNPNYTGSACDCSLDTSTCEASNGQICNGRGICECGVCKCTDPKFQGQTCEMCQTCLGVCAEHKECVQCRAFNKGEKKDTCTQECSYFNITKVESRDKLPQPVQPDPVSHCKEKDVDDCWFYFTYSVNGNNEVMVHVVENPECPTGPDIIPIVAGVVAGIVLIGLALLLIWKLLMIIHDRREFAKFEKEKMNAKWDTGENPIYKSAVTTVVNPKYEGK
Integrin beta-1 (Homo sapiens) + Integrin alpha-4 (Homo sapiens), sequence (P13612 whole entry, looked up): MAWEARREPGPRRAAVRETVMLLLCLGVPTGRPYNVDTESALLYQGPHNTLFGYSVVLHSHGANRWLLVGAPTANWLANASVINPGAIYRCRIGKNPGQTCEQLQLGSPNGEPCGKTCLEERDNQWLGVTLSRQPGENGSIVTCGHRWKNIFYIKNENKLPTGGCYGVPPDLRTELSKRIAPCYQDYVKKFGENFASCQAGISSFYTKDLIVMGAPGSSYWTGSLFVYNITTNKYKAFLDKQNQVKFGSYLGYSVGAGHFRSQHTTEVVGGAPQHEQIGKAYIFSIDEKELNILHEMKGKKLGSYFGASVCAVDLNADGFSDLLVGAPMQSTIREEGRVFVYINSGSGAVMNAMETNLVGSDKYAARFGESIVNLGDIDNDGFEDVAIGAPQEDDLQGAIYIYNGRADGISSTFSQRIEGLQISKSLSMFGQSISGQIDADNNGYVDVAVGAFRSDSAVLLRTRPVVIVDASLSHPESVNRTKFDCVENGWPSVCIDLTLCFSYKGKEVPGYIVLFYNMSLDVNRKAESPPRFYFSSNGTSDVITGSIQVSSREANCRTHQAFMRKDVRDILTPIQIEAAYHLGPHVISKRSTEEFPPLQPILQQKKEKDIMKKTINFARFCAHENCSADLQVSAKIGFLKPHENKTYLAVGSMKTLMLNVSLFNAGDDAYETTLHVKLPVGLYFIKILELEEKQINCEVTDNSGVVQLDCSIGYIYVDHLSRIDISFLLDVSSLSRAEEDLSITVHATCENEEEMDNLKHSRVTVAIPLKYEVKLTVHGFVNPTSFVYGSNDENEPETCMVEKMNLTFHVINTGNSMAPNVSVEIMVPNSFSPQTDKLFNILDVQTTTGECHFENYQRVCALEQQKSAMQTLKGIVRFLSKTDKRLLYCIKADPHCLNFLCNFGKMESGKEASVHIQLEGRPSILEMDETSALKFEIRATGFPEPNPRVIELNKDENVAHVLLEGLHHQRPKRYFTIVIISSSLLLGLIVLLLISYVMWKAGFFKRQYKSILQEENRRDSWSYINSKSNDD

In experiment [8] the target is Beta-adrenergic receptor kinase 1 (Homo sapiens) (UniProt P25098). The experiment is described as follows: GRK2 binders displacing RNA aptamer, biochemical, validation, human GRK2, bead flow cytometry (AID 488806;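 active = aptamer binding inhibition above 30%, about 3 SD of noise from non-fluorescent compounds; inactive = inhibition at or below 30%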). As to conditions: bead-bound GRK2, FAM-aptamer displacement, at 10 µM, stronger effect = higher value.
Beta-adrenergic receptor kinase 1 (Homo sapiens), sequence (P25098 whole entry, looked up): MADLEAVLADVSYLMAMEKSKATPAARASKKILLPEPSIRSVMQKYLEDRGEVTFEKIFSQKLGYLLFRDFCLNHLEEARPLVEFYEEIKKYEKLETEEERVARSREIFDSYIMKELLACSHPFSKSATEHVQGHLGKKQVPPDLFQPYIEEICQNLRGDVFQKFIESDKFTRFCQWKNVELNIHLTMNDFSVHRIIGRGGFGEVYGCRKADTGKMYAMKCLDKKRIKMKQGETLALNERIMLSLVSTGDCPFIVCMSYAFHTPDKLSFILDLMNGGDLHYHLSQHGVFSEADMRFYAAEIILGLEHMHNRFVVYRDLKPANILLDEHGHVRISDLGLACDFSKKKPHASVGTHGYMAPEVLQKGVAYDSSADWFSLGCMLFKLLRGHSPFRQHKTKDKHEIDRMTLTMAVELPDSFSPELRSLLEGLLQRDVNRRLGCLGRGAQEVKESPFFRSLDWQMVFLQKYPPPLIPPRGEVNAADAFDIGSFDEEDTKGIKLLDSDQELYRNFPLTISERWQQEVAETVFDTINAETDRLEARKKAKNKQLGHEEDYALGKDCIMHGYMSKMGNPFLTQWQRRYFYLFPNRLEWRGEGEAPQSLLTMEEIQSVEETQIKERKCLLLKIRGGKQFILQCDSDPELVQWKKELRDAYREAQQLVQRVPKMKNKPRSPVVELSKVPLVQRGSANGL
Experiment [9] has as its target Beta-2 adrenergic receptor (Homo sapiens) (UniProt P07550). Briefly: agonist-induced loss of surface beta2AR – cell-based, FAP fluorogen, flow cytometry, validation set, pilot screen (AID 504459;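 active = percent response above 42, roughly 3 SD of non-fluorescent test compounds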;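 note: agonist-driven loss of surface beta2AR via internalization measured by FAP dye flow cytometry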). As to conditions: Am2.2-beta2AR cells, at 10 µM, stronger effect = higher value.
Experiment [10] deals with AP-2 complex subunit beta (Homo sapiens) (UniProt P63010). The experiment is described as follows: beta-arrestin/AP2 interaction blockers – biochemical, validation set, GST-AP2 beads, flow cytometry, pilot screen (AID 504541;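 active = inhibition above 54%, about 3 SD of non-fluorescent compounds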;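 note: AP2 carries R879A mutation and is captured from E. coli lysate; bead-bound FITC arrestin peptide fluorescence measuring arrestin peptide binding to AP2; 0% = DMSO wells and 100% = excess unlabeled arrestin peptide control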). The following applies: FITC arrestin peptide, at 10 µM, stronger effect = higher value, AP2 beta2 appendage fragment, R879A mutant.
AP-2 complex subunit beta (Homo sapiens), sequence (P63010 whole entry, looked up, the tested form may be a part, one chain of several): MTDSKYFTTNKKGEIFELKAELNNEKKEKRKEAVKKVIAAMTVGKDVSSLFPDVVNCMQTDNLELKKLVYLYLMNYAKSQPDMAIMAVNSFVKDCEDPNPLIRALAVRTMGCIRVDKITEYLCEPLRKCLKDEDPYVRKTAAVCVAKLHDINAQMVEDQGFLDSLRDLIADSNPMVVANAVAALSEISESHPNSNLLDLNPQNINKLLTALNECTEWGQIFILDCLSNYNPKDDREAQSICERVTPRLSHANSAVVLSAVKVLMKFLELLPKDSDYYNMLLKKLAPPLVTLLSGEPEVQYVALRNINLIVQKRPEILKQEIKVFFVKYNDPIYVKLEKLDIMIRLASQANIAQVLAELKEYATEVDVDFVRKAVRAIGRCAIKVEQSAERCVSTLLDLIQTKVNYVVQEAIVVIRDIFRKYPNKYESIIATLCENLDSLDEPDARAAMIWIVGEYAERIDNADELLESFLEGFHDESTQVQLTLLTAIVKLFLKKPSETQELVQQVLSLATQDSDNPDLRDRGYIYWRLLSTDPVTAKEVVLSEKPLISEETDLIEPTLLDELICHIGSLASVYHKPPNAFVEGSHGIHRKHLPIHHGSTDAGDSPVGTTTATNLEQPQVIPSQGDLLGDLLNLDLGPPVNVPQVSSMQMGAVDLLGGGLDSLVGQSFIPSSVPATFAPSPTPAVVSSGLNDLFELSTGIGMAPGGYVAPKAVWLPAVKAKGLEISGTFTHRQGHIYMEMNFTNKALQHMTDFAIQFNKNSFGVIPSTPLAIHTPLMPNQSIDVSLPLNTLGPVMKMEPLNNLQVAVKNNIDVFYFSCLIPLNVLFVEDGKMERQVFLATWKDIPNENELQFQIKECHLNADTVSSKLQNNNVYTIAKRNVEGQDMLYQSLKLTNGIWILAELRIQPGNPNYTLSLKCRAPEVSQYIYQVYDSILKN
The nature of experiment [11]: cytosolic pH regulators acting via V-ATPase – S. cerevisiae, pHLuorin, HTS validation (AID 504600; in the data active = response above about 15%;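 note: plate controls were DMSO for no effect and reference compound for full effect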). As to conditions: V-ATPase proton transport, at 10 µM, stronger effect = higher value.
Experiment [12] relates to anti-desmoglein-3 scFv antibody binding to human DSG3. Briefly: blockers of pathogenic pemphigus antibody–desmoglein-3 binding – biochemical, validation compound set, bead-based, flow cytometry, pilot screen (AID 588368;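 active = binding below the plate cutoff, the plate median minus 3 SD, with a reading above zero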;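 note: signal is the median channel fluorescence of bead-bound GFP antibody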). As to conditions: Protein G beads, DSG3-Fc, scFv-GFP binding, at 10 µM, stronger effect = lower value.
Experiment [13] is described as follows: Nile Red efflux blockade in pump-expressing yeast – validation compound set, multiplex, phenotypic, pilot screen (AID 588506;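 active = efflux inhibition above 0.42, the validation set average plus 4 SD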;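 note: Nile Red retained in cells so higher fluorescence means more efflux inhibition; 0 = negative control wells and 1 = enniatin B 25 µM full block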). The following applies: S. cerevisiae pump-expressing triplex, Nile Red efflux flow cytometry; at 10 µM; stronger effect = higher value; the pumps come from Candida albicans.
Experiment [14] has as its target ATP-binding cassette sub-family B member 6 (Homo sapiens) (UniProt Q9NP58). The experiment is described as follows: blockers of ABCB6-driven porphyrin uptake – K562-ABCB6 cells, flow cytometry, validation set, pilot screen (AID 588550;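 active = inhibition above the screen-wide mean plus 3 SD, about 51%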;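 note: 0% = DMSO wells and 100% = benzethonium chloride 70 µM positive control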). The following applies: K562-ABCB6 porphyrin accumulation, 1 h, at 10 µM, stronger effect = higher value.
The nature of experiment [15]: AML differentiation inducers, ER-HoxA9 marrow cells – cell-based, GFP/MAC1 double positive, flow cytometry, validation set, primary screen (AID 588685;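 active = differentiation response of at least 50%, scaled between solvent and reference control, from cells with both markers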;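 note: compound exposure lasts four days before antibody staining and flow analysis; 0% = DMSO wells and 100% = 5 µM fulvestrant positive control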). The following applies: stronger effect = higher value, normalized: vehicle 0, fulvestrant 100.
Experiment [16] can be described thus: calorie-restriction mimetic ROS inhibitors, yeast – validation compound set, pilot screen (AID 2706;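 active = superoxide response below 65% of plate, a cut near 3 SD across the whole screen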;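 note: yeast exposed to compound for one week at 30 degrees C before staining; 100% = mean of all compound wells on the same plate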). As to conditions: S. cerevisiae aging, superoxide DHE fluorescence; at 10 µM, stronger effect = lower value.

Here are results for five compounds from PubChem BioAssay.

A word on the inhibition: it is the change of the read-out against control, counted positive when it falls.

Records with an inconclusive call do not appear. Activity calls are given as the source filed them.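 Rule for the calls, unless noted: active = GFP signal, as percent of the solvent control, above the screen mean plus 3 SD, about 149; inconclusive = no reading because the compound's own fluorescence upset strain identification; inactive = the rest.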

ATP-binding cassette sub-family B member 6 (Homo sapiens), sequence (Q9NP58 whole entry, looked up): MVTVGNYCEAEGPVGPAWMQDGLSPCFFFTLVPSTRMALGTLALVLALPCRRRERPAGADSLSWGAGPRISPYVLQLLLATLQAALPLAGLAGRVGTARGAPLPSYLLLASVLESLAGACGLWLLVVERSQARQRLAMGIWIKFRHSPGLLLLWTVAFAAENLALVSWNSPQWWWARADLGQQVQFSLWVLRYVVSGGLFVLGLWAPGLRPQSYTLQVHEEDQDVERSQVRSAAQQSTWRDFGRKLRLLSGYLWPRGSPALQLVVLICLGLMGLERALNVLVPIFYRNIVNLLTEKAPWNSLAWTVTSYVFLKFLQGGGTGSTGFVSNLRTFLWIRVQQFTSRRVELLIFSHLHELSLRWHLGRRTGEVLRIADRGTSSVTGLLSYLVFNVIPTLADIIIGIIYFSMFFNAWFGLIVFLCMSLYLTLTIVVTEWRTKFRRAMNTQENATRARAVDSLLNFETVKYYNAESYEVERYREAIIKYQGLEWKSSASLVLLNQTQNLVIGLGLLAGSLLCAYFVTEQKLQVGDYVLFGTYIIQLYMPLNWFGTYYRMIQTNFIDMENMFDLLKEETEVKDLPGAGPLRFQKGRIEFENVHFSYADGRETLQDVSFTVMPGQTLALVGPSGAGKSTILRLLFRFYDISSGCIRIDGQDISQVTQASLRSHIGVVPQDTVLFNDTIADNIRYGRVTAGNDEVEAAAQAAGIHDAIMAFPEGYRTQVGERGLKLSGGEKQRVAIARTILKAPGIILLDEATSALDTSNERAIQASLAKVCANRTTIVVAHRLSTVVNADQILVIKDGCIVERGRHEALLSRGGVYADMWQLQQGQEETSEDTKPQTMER
Beta-2 adrenergic receptor (Homo sapiens), sequence (P07550 whole entry, looked up): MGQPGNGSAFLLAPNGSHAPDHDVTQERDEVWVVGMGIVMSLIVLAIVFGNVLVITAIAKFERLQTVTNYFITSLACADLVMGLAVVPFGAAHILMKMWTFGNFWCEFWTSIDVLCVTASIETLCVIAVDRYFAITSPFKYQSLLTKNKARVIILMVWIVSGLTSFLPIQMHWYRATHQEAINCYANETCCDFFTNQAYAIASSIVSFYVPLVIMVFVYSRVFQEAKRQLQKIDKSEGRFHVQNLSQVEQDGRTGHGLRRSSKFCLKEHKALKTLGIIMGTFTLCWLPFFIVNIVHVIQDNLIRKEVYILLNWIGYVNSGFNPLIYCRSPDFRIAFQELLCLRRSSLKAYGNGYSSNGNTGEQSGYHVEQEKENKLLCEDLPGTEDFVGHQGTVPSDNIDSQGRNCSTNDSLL

For `CCc1cc2c(=O)c(-c3ccc(F)cc3)c(C)oc2cc1OCC(=O)O`, the percent of DMSO control GFP in experiment [1] was 107% (inactive). For the same compound, the GFP response vs DMSO in [2] is 98.3% (inactive); in experiment [4], 88.1% (inactive). Moreover, in [3], the percent response of DMSO control is 104% (inactive). Moreover, in [5], the GFP response, % of DMSO is 100% (inactive). The double positive events in experiment [6] amounted to 70.6%. The vesicle binding response in experiment [6] was 168% (inactive). For the same compound, the inhibition is 6.81% (inactive) in [7], -6.22% (inactive) in [10] and -6% (inactive) in experiment [14]. Besides, in experiment [8], the aptamer binding inhibition was -3% (inactive). Further, the response was -3.44% (inactive) in [9] and 0.76% (inactive) in [11]. In experiment [12], the binding (% of control) was 104% (inactive). In addition, in experiment [13], the efflux inhibition (fraction of control) is 0.43 (active). Further, the differentiation response in experiment [15] was 30.5% (inactive).
Turning to `COc1ccc(OCC(=O)N2c3ccc(C)cc3C3CN(C)CCC32)cc1` (centres undefined), in experiment [1], the percent of DMSO control GFP was 104% (inactive). The GFP response vs DMSO in experiment [2] was 101% (inactive); in experiment [4], 98.4% (inactive). Besides, the percent response of DMSO control in experiment [3] is 105% (inactive). Also, the GFP response, % of DMSO in experiment [5] was 96.1% (inactive). The compound also had a double positive events in experiment [6] of 69.1%. In addition, the vesicle binding response in experiment [6] is 238% (inactive). The inhibition in experiment [7] is 10% (inactive); in experiment [10] it was -6.29% (inactive); in experiment [14] it was 5% (inactive). In experiment [16], the superoxide response (% of plate) was 90.6% (inactive). Also, the aptamer binding inhibition in experiment [8] is -10% (inactive). In addition, the response in experiment [11] was -0.64% (inactive). Also, in experiment [12], the binding (% of control) is 106% (inactive). In addition, the efflux inhibition (fraction of control) in experiment [13] was 0.33 (inactive). Moreover, the differentiation response in [15] is 32.1% (inactive).
With `CC(C)(C)NCC(O)c1cc(O)cc(O)c1` (centres undefined), in [1], the percent of DMSO control GFP was 97.8% (inactive). For the same compound, the GFP response vs DMSO is 102% (inactive) in experiment [2] and 106% (inactive) in [4]. Besides, in [3], the percent response of DMSO control is 95.1% (inactive). Also, in experiment [5], the GFP response, % of DMSO is 119% (inactive). In experiment [6], this compound registered a double positive events of 61.6%. Further, in [6], the vesicle binding response is 190% (inactive). Besides, the inhibition in experiment [7] is -15.6% (inactive); in experiment [10], -13.2% (inactive); in experiment [14] it was 6% (inactive). Moreover, the superoxide response (% of plate) in experiment [16] is 113% (inactive). Further, the response in experiment [11] was -6.14% (inactive). Besides, the binding (% of control) in experiment [12] was 100% (inactive). Besides, the efflux inhibition (fraction of control) in experiment [13] is -0.04 (inactive). In addition, the differentiation response in [15] was -4.99% (inactive).
As for `CC(C)Cc1ccc(C(C)C(=O)Nc2ccc(O)cc2)cc1` (centres undefined), in experiment [1], the percent of DMSO control GFP was 103% (inactive). Also, the results for the GFP response vs DMSO in [2] and in experiment [4] were 105% (inactive) and 106% (inactive), respectively. Besides, the percent response of DMSO control in experiment [3] was 107% (inactive). In addition, the GFP response, % of DMSO in [5] was 99.7% (inactive). This compound displayed a double positive events in experiment [6] of 58.6%. For the same compound, the vesicle binding response in [6] is 178% (inactive). Moreover, the figures for the inhibition in [7], in experiment [10] and in [14] were 13.8% (inactive), 33.6% (inactive) and 1% (inactive), respectively. For the same compound, in experiment [16], the superoxide response (% of plate) is 110% (inactive). Also, the aptamer binding inhibition in [8] is 2% (inactive). In addition, the response in experiment [11] is -13.1% (inactive). For the same compound, the binding (% of control) in [12] is 105% (inactive). Also, the efflux inhibition (fraction of control) in [13] was 0.14 (inactive). For the same compound, in experiment [15], the differentiation response was 0% (inactive).
In the case of `CCCOc1ccc(-c2cc(C(=O)NCC3CCCO3)c3ccccc3n2)cc1` (centres undefined), the percent of DMSO control GFP in experiment [1] was 99.5% (inactive). Also, the GFP response vs DMSO in [2] is 102% (inactive); in experiment [4] it was 105% (inactive). Besides, in [3], the percent response of DMSO control was 91% (inactive). The GFP response, % of DMSO in [5] was 84.4% (inactive). Further, in experiment [6], the double positive events came out at 55.9%. Moreover, in [6], the vesicle binding response was 199% (inactive). In addition, the results for the inhibition in experiment [7], in [10] and in experiment [14] were 13.8% (inactive), -3.49% (inactive) and 12% (inactive), respectively. Further, the superoxide response (% of plate) in [16] is 91.2% (inactive). The aptamer binding inhibition in experiment [8] is 1% (inactive). Besides, the response in experiment [11] was 6.44% (inactive). Further, the binding (% of control) in experiment [12] was 97.3% (inactive). Also, in [13], the efflux inhibition (fraction of control) was 0.18 (inactive). For the same compound, in experiment [15], the differentiation response is 7.87% (inactive).
